# From article PMC11006913
# Target: HOXA2 (Homo sapiens, UniProt O43364 129-215)
# Assay: PBM; 200 nM protein, PBS
# Details: dsDNA, one strand shown
# Sequence of HOXA2 (O43364 129-215): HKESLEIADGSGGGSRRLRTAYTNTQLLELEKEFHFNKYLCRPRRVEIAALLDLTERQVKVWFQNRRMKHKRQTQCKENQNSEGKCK
row,Sequence,binding signal
1,CTAATTGC,"12.6 upbm affinity estimate (log intensity, higher = more binding, comparable within an allelic series)"
2,CGGGCTCC,"6.39 upbm affinity estimate (log intensity, higher = more binding, comparable within an allelic series)"
3,CCAGGCCG,"7.17 upbm affinity estimate (log intensity, higher = more binding, comparable within an allelic series)"
4,GCACTTAA,"10.4 upbm affinity estimate (log intensity, higher = more binding, comparable within an allelic series)"

# Target: VAX1 (Homo sapiens, UniProt Q5SQQ9 86-172, K157R)
# Sequence (Q5SQQ9 86-172 K157R): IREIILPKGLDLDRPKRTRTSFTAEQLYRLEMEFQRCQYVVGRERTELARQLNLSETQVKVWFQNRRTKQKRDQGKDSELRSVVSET
# Assay: PBM; 200 nM protein, PBS
# Details: dsDNA, one strand shown
row,Sequence,binding signal
1,AATTAGCT,"12.4 upbm affinity estimate (log intensity, higher = more binding, comparable within an allelic series)"
2,ACGGCGGC,"7.25 upbm affinity estimate (log intensity, higher = more binding, comparable within an allelic series)"
3,CTAATTGC,"12.8 upbm affinity estimate (log intensity, higher = more binding, comparable within an allelic series)"
4,CGGGCTCC,"6.27 upbm affinity estimate (log intensity, higher = more binding, comparable within an allelic series)"

# Target: NKX2-5 (Homo sapiens, UniProt P52952 125-210)
# Sequence (P52952 125-210): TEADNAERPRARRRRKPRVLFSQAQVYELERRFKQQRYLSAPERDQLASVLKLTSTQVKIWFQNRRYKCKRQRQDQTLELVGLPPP
# Assay: PBM; 200 nM protein, PBS
# Details: dsDNA, one strand shown
row,Sequence,binding signal
1,AAGTGGAG,"12.2 upbm affinity estimate (log intensity, higher = more binding, comparable within an allelic series)"
2,AATTAGCT,"10.6 upbm affinity estimate (log intensity, higher = more binding, comparable within an allelic series)"
3,CACGCGTG,"8.74 upbm affinity estimate (log intensity, higher = more binding, comparable within an allelic series)"
4,CTTAAGTA,"12.8 upbm affinity estimate (log intensity, higher = more binding, comparable within an allelic series)"
5,ACGGCGGC,"8.98 upbm affinity estimate (log intensity, higher = more binding, comparable within an allelic series)"
6,CACTTAGA,"12.4 upbm affinity estimate (log intensity, higher = more binding, comparable within an allelic series)"
7,CCCGGCGG,"8.58 upbm affinity estimate (log intensity, higher = more binding, comparable within an allelic series)"
8,CGGTCCAA,"8.42 upbm affinity estimate (log intensity, higher = more binding, comparable within an allelic series)"
9,CACTTTAA,"12.4 upbm affinity estimate (log intensity, higher = more binding, comparable within an allelic series)"
10,CTAATTGC,"11.1 upbm affinity estimate (log intensity, higher = more binding, comparable within an allelic series)"
11,CACTTAAC,"12.8 upbm affinity estimate (log intensity, higher = more binding, comparable within an allelic series)"
12,CGGACCCG,"8.79 upbm affinity estimate (log intensity, higher = more binding, comparable within an allelic series)"
13,ACGGCTGG,"8.82 upbm affinity estimate (log intensity, higher = more binding, comparable within an allelic series)"
14,ACCAGCTG,"9.02 upbm affinity estimate (log intensity, higher = more binding, comparable within an allelic series)"
15,GTACTTAA,"12.9 upbm affinity estimate (log intensity, higher = more binding, comparable within an allelic series)"
16,AATAAGTG,"12.4 upbm affinity estimate (log intensity, higher = more binding, comparable within an allelic series)"
17,ACCACTTA,"13.1 upbm affinity estimate (log intensity, higher = more binding, comparable within an allelic series)"
18,ACGCGCAG,"8.69 upbm affinity estimate (log intensity, higher = more binding, comparable within an allelic series)"
19,CACTTATA,"12.8 upbm affinity estimate (log intensity, higher = more binding, comparable within an allelic series)"
20,CCGGCGCG,"8.51 upbm affinity estimate (log intensity, higher = more binding, comparable within an allelic series)"

row,Sequence,binding signal
1,ACCCGGGC,"8.92 upbm affinity estimate (log intensity, higher = more binding, comparable within an allelic series)"
2,CGAACGCC,"8.69 upbm affinity estimate (log intensity, higher = more binding, comparable within an allelic series)"
3,CCGGAGCC,"8.87 upbm affinity estimate (log intensity, higher = more binding, comparable within an allelic series)"
4,ACACTTAT,"12.6 upbm affinity estimate (log intensity, higher = more binding, comparable within an allelic series)"
5,CTACTTAA,"12.3 upbm affinity estimate (log intensity, higher = more binding, comparable within an allelic series)"
6,CCACTTTA,"12.7 upbm affinity estimate (log intensity, higher = more binding, comparable within an allelic series)"
7,CGGGCTCC,"8.58 upbm affinity estimate (log intensity, higher = more binding, comparable within an allelic series)"
8,ATCAAGTG,"12.6 upbm affinity estimate (log intensity, higher = more binding, comparable within an allelic series)"
9,CCAGGCCG,"8.78 upbm affinity estimate (log intensity, higher = more binding, comparable within an allelic series)"
10,CTTCCGTC,"8.77 upbm affinity estimate (log intensity, higher = more binding, comparable within an allelic series)"
11,ATAAGTAC,"12.7 upbm affinity estimate (log intensity, higher = more binding, comparable within an allelic series)"
12,CCGCGTCG,"8.95 upbm affinity estimate (log intensity, higher = more binding, comparable within an allelic series)"
13,AAGTACCT,"12.4 upbm affinity estimate (log intensity, higher = more binding, comparable within an allelic series)"
14,AAGCACTT,"12.5 upbm affinity estimate (log intensity, higher = more binding, comparable within an allelic series)"
15,ATTACGTA,"10.3 upbm affinity estimate (log intensity, higher = more binding, comparable within an allelic series)"
16,GCACTTAA,"13 upbm affinity estimate (log intensity, higher = more binding, comparable within an allelic series)"
17,CCAGCGCG,"8.52 upbm affinity estimate (log intensity, higher = more binding, comparable within an allelic series)"
18,GCCACTTA,"13.1 upbm affinity estimate (log intensity, higher = more binding, comparable within an allelic series)"
19,CGCCCGAG,"8.76 upbm affinity estimate (log intensity, higher = more binding, comparable within an allelic series)"

# Target: HOXB6 (Homo sapiens, UniProt P17509 132-218)
# Sequence (P17509 132-218): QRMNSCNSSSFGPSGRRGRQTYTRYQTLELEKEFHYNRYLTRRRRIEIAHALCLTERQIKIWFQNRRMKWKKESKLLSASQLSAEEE
# Assay: PBM; 200 nM protein, PBS
# Details: dsDNA, one strand shown
row,Sequence,binding signal
1,ACGGCGGC,"9.12 upbm affinity estimate (log intensity, higher = more binding, comparable within an allelic series)"
2,CTAATTGC,"11.8 upbm affinity estimate (log intensity, higher = more binding, comparable within an allelic series)"
3,CGGACCCG,"9 upbm affinity estimate (log intensity, higher = more binding, comparable within an allelic series)"
4,CCGGAGCC,"8.93 upbm affinity estimate (log intensity, higher = more binding, comparable within an allelic series)"
5,CGGGCTCC,"8.31 upbm affinity estimate (log intensity, higher = more binding, comparable within an allelic series)"
6,GCACTTAA,"10.9 upbm affinity estimate (log intensity, higher = more binding, comparable within an allelic series)"

# Target: NKX3-2 (Homo sapiens, UniProt P78367 192-278)
# Sequence (P78367 192-278): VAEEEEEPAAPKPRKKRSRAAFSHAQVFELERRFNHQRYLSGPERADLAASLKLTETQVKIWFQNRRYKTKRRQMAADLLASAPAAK
# Assay: PBM; 200 nM protein, PBS
# Details: dsDNA, one strand shown
row,Sequence,binding signal
1,AAGTGGAG,"12.8 upbm affinity estimate (log intensity, higher = more binding, comparable within an allelic series)"
2,CACTTAGA,"12.8 upbm affinity estimate (log intensity, higher = more binding, comparable within an allelic series)"
3,CACTTTAA,"12.6 upbm affinity estimate (log intensity, higher = more binding, comparable within an allelic series)"
4,CACTTAAC,"12.9 upbm affinity estimate (log intensity, higher = more binding, comparable within an allelic series)"
5,GTACTTAA,"12.8 upbm affinity estimate (log intensity, higher = more binding, comparable within an allelic series)"
6,ACCACTTA,"13.3 upbm affinity estimate (log intensity, higher = more binding, comparable within an allelic series)"
7,CACTTATA,"12.8 upbm affinity estimate (log intensity, higher = more binding, comparable within an allelic series)"
8,CCGGAGCC,"10.4 upbm affinity estimate (log intensity, higher = more binding, comparable within an allelic series)"
9,CCACTTTA,"13.1 upbm affinity estimate (log intensity, higher = more binding, comparable within an allelic series)"
10,AAGTACCT,"12.6 upbm affinity estimate (log intensity, higher = more binding, comparable within an allelic series)"
11,AAGCACTT,"12.6 upbm affinity estimate (log intensity, higher = more binding, comparable within an allelic series)"
12,GCACTTAA,"13.1 upbm affinity estimate (log intensity, higher = more binding, comparable within an allelic series)"
13,GCCACTTA,"13.4 upbm affinity estimate (log intensity, higher = more binding, comparable within an allelic series)"
